Experimental data published in the supplement of paper PMC7156485.

Columns and labels:
Details in all cases: concentration: 10 µM; 24 h
HCC1569 [1] = assay: cell number relative to DMSO (% of DMSO); higher = more cells (less growth inhibition / toxicity)
Procedure, shortened: (§1)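 Using 384-well plates with 800 cells per well in RPMI plus 10% FBS, HCC1569 and TDF cells were exposed to compounds at 10 µM, in triplicate, for 24 h at 37 °C. Imaging of six fields per well at ×10 followed H1.0 and DAPI staining. The reported quantity, H1.0 nuclear intensity or cell number, is a median of replicates given as percent of the plate control, and HCC1569 values were smoothed for positional effects.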

TDF [2] = assay: as above
Procedure, shortened: as §1

TDF [3] = assay: H1.0 immunofluorescence intensity relative to DMSO (% of DMSO); higher = stronger H1.0 induction, active = 120 or more
Procedure, shortened: as §1

HCC1569 [4] = assay: H1.0 immunofluorescence intensity relative to DMSO (% of DMSO); higher = stronger H1.0 induction, active = 140 or more
Procedure, shortened: as §1
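For H1.0 immunofluorescence intensity relative to DMSO in this document: TDF is a line of transformed human dermal fibroblasts of mesenchymal origin.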
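For cell number relative to DMSO in this document: TDF denotes transformed human dermal fibroblasts of mesenchymal origin.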

SMILES | cell number (HCC1569 [1]) | cell number (TDF [2]) | H1.0 immunofluorescence intensity (TDF [3]) | H1.0 immunofluorescence intensity (HCC1569 [4])
COc1cc2c3cc1Oc1c(OO)c(OC)cc4c1C(Cc1ccc(cc1)Oc1cc(ccc1O)CC3N(C)CC2)N(C)CC4.O=S(=O)(O)O (stereo not given) [Oxyacanthine sulfate] | 55.6 | 11.7 | 186 (active) | 148 (active)
CCCN(CCC)C1CCc2ccc(O)cc2C1 (racemic) | 102 | 111 | 88.7 (inactive) | 95.4 (inactive)
CC12CCC(O)CC1CCC1C2CCC2(C)C(C3=CC(=O)OC3)C(O)CC12O (stereo not given) [Gitoxigenin] | 104 | 73.1 | 103 (inactive) | 81.4 (inactive)
CC(C)(C)c1o[nH]c(=O)c1CC(N)C(=O)O (stereo not given) | 98.3 | 104 | 90 (inactive) | 95 (inactive)
C[N+](C)(C)CCCCCCCCCC[N+](C)(C)C.[Br-].[Br-] [Decamethonium dibromide] | 101 | 100 | 91.7 (inactive) | 88.8 (inactive)
CCCCCC(C=CC=CCC=CCC=CCCCC(=O)O)OO (stereo not given) | 106 | 100 | 96.4 (inactive) | 113 (inactive)
CCCCCCC(C)(C)c1ccc(C2CC(O)CCC2CCCO)c(O)c1 (stereo not given) | 99.3 | 109 | 91.7 (inactive) | 93 (inactive)
Nc1ccncc1 [4-Aminopyridine] | 101 | 103 | 95.3 (inactive) | 88 (inactive)
CN1[C@@H]2CC[C@H]1C[C@@H](OC(=O)[C@H](CO)c1ccccc1)C2 [L-Hyoscyamine] | 100 | 117 | 95 (inactive) | 96.2 (inactive)
COc1cc(C(=O)OC2CC3CCC(C2)N3C)ccc1O (stereo not given) [Fillalbin] | 101 | 93.9 | 98.2 (inactive) | 94.5 (inactive)
